Screening results from PubChem.
A selection: hits, their analogues and other compounds. The true share with any hit is near 2.3%.
GLD-1 TGE inh: GLD-1-TGE RNA interaction inhibition (C. elegans); Q17339; 320,000 compounds, 0.44% hits; purified GLD-1 + fluorescein TGE RNA, fluorescence polarization; inhibition, % at 5.96 µM; AID 2280;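 active means percent inhibition above a per-plate cutoff, the plate mean of test compounds plus 3 SD, cut at about 30% in these data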;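 further: 0% = DMSO wells with GLD-1 and probe and 100% = wells lacking GLD-1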
Mcl1-Noxa inh: disrupts binding of human Mcl-1 to Noxa peptide; TR-FRET Mcl-1/Noxa peptide binding, 2 h; AID 1022; inhibition, % at 21.7 µM; Q07820; 220,000 compounds, 1.5% hits;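 active means compounds that cut the protein-peptide binding signal by more than 50% relative to plate controls in a single-dose test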;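 further: His-tagged Mcl-1 with rhodamine Noxa BH3 peptide and terbium anti-His antibody; 0% = Mcl-1 plus Noxa peptide wells and 100% = peptide-only wells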
Target sequence (Q07820 whole entry, looked up): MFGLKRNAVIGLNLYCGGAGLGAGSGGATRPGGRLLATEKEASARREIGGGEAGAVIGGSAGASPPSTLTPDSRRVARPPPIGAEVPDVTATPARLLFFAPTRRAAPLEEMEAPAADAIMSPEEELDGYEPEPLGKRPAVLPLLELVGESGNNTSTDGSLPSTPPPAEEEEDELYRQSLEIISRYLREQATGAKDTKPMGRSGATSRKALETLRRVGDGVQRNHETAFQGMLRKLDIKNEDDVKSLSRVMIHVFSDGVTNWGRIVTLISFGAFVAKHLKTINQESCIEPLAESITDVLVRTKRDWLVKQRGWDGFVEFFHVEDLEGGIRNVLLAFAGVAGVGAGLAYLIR
Mcl1-Bid inh: disrupts binding of human Mcl-1 to Bid peptide; Q07820; inhibition, % at 21.7 µM; TR-FRET Mcl-1/Bid-Dy647 peptide binding, 1536-well; AID 1021; 220,000 compounds, 0.97% hits;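 active means compounds that cut the binding signal by more than half at the single screening dose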;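 further: His-tagged Mcl-1 with europium anti-His antibody binding Bid BH3 peptide; 0% = Mcl-1 plus peptide wells and 100% = peptide-only wells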
Mcl-1 Bim block: human Bim-Mcl-1 interaction inhibition | Q07820 | 190,000 compounds, 0.1% hits | AID 1009 | Bead-based flow cytometry, Bim peptide-Mcl-1 binding | inhibition, % at 10 µM; in the data active means inhibition above about 40%;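 further: 0% = no compound tracer wells and 100% = peptide blocker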
Bcl-xL primary: blocks human Bcl-xL binding to Bim BH3 peptide; Q07817; GST-Bcl-xL / FITC-Bim BH3 peptide fluorescence polarization; inhibition, % at 10.9 µM; 320,000 compounds, 0.7% hits;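 active means inhibition above the mean of all tested compounds plus 3 SD, cutoff set per campaign, cut at about 30% in these data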;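 further: 0% = DMSO wells and 100% = unlabeled Bim-BH3 peptide competitor; inhibitors lower millipolarization by displacing the labeled peptide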
Target sequence (Q07817 whole entry, looked up): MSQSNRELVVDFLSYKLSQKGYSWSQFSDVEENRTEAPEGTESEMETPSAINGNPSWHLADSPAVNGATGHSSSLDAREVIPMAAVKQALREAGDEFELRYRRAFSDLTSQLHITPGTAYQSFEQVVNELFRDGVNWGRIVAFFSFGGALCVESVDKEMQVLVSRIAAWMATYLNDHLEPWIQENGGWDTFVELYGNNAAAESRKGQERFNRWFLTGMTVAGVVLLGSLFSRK
MCL1 BIM primary: inhibitors of human MCL1 binding to BIM-BH3 peptide; Q07820; GST-MCL1 / FITC-Bim-BH3 fluorescence polarization; inhibition, % at 10.9 µM; 320,000 compounds, 0.68% hits; AID 2057;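 active means inhibition above the mean inhibition of all tested compounds plus 3 SD, set per campaign, cut at about 40% in these data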;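 further: 0% = DMSO wells and 100% = unlabeled Bim-BH3 peptide control; higher means more loss of mP so more displacement of Bim peptide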
BCLXL inh confirm: counter-screen for MCL1 inhibitors: confirmation of human Bcl-xL inhibitors; GST-Bcl-xL / FITC-Bim BH3 peptide FP binding; inhibition, % at 10.9 µM; shares compounds with MCL1 BIM primary; AID 2166; 1,700 compounds, 54% hits;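 active means inhibition above a cutoff equal to the mean inhibition of all tested compounds plus 3 SD, cut at about 30% in these data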;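 further: 0% = DMSO wells and 100% = unlabeled Bim BH3 control peptide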
MCL1 BIM confirm: confirmation of human MCL1 and BIM-BH3 interaction inhibitors; shares compounds with MCL1 BIM primary; GST-MCL1 / FITC-Bim-BH3 fluorescence polarization; inhibition, % at 10.9 µM; 1,700 compounds, 61% hits; AID 2168;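 active means inhibition above the average of all tested compounds plus 3 SD, cut at about 40% in these data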;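 further: 0% = DMSO wells and 100% = unlabeled Bim-BH3 control peptide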
* = called active by the depositor; · = no result shown.

SMILES	GLD-1 TGE inh	Mcl1-Noxa inh	Mcl1-Bid inh	Mcl-1 Bim block	Bcl-xL primary	MCL1 BIM primary	BCLXL inh confirm	MCL1 BIM confirm
Cc1cnc(C(=O)OC(C(=O)c2c[nH]c3ccccc23)c2ccccc2)cn1 (stereo unspecified)	1	·	·	·	4	2	·	·
O=C(O)Cc1ccc(N=Nc2c(O)c(C(=O)O)cc3ccccc23)cc1	6	23	-2	·	26	43*	37*	70*
COc1ccc(S(=O)(=O)/N=C2/NC(=O)/C(=C/c3ccco3)S2)cc1	10	9	-40	-2	22	42*	18	24
CCN(CC)c1ccc2c(Cl)cc(=O)oc2c1	-5	12	17	-3	12	5	·	·
C=CCOc1ccc2ccccc2c1CNCCCN1CCOCC1	-4	18	0	0	6	6	·	·
CCCC(=O)OCCNc1cc(Sc2nccn2C)c2nonc2c1[N+](=O)[O-]	4	21	-56	-5	4	9	·	·
Cc1ccc(-n2c(-c3ccncc3)n[nH]c2=S)c(C)c1	5	25	-36	-18	-7	-10	·	·
Cc1ccc(S(=O)(=O)N(C)C[C@@H]2Oc3ccc(NS(C)(=O)=O)cc3CC(=O)N([C@H](C)CO)C[C@@H]2C)cc1	2	·	·	·	·	·	·	·
Cc1ccc(N=Nc2ccc(O)c3ncccc23)cc1C	7	-28	-55	2	7	17	·	·
O=C1C=CC(=O)N1	6	·	·	·	6	-1	·	·
COc1ccc(/C=N/n2c(C)nc3ccccc3c2=O)cc1OC	6	·	·	·	3	6	·	·
O=C(N/N=C/c1ccncc1)c1cc([N+](=O)[O-])cc([N+](=O)[O-])c1O	-1	84*	9	-2	9	43*	12	49*
COc1ccc(C(=O)NC(=S)Nc2ccc(S(=O)(=O)Nc3cc(OC)ncn3)cc2)cc1	-4	·	·	·	4	17	·	·
COc1ccc(S(=O)(=O)N(C(=O)c2ccco2)c2cc3sc(=O)oc3c3ccccc23)cc1	5	19	-30	-1	17	45*	1	-4
CC1(OC(=O)c2cccs2)C(=O)C=C2C=C3CCCN3C=C2C1=O (stereo unspecified)	11	72*	-64	·	24	63*	44*	63*
Cc1ccc2[nH]c(C)c(/C=N/Nc3nc4ccccc4s3)c2c1	4	18	-69	0	-4	-3	·	·
CC1=Nc2ccccc2/C1=C\c1nc(-c2ccc(C(F)(F)F)cc2)oc1O	11	-2	3	-1	60*	58*	100*	126*
O=C(O)C1Cc2c([nH]c3ccccc23)C(c2ccc3c(c2)OCO3)N1 (stereo unspecified)	14	8	-32	0	52*	59*	12	9
CCCC(=O)OCCNc1cc(SCc2ccco2)c2nonc2c1[N+](=O)[O-]	5	32	-31	2	23	43*	7	11
CC1(O)C(=O)C=C2C=C(c3ccsc3)OC=C2C1=O (stereo unspecified)	11	·	·	·	25	52*	33*	73*
Cc1cc2sc3ccccc3c(=O)c2c(C)c1O	0	42	4	0	8	10	·	·
CC(=O)OCCCNc1cc(SCc2ccco2)c2nonc2c1[N+](=O)[O-]	-1	41	-33	0	22	45*	29	46*
COc1c(O)cccc1[C@H](O)C1CCN(CCc2ccc(F)cc2)CC1	66*	·	·	·	50*	56*	56*	60*
O=C(C[n+]1cc(Br)cc2ccccc21)c1ccc(Br)cc1	-21	·	·	·	58*	94*	55*	74*
CC(C)CNC(=O)COC(=O)c1ccc2c(c1)C(=O)N(Cc1ccco1)C2=O	8	·	·	·	0	-1	·	·
SMILES	GLD-1 TGE inh	Mcl1-Noxa inh	Mcl1-Bid inh	Mcl-1 Bim block	Bcl-xL primary	MCL1 BIM primary	BCLXL inh confirm	MCL1 BIM confirm
Cc1ccc(C(=O)Nc2nc(=O)[nH]s2)cc1	-2	-13	5	-1	4	5	·	·
CCn1nc(-c2ccccc2)c2nc3ccccc3nc21	15	7	-10	-2	88*	101*	137*	140*
Cc1ccc(C(=O)O)cc1N1C(=O)c2cccc3c([N+](=O)[O-])ccc(c23)C1=O	50*	·	·	·	82*	102*	47*	76*
O=C(Nc1nnc(SCc2ccc(F)cc2)s1)c1ccc2c(c1)C(=O)N(c1ccccc1Cl)C2=O	13	21	-41	0	5	-2	·	·
CN1C=CC2=C(C#N)C(N)C(C#N)(C#N)[C@H](c3ccccc3)[C@H]2C1 (stereo partly specified)	30	-17	-23	-5	81*	92*	31*	31
C=CCc1cc(Cl)ccc1OCCOCCNC(C)CC (stereo unspecified)	-3	33	40	-1	-7	-15	·	·
CC(=O)OCC1=C(C(=O)O)N2C(=O)C(NC(=O)c3ccc(COc4cccc(Cl)c4Cl)o3)C2SC1 (stereo unspecified)	-1	48	-5	-1	29	51*	18	66*
O=C(Nc1cccc(C(F)(F)F)c1)c1cc2ncc(Br)cn2n1	2	22	-22	1	4	1	·	·
O=C(O)C1Nc2c(O)cc(Cl)c([N+](=O)[O-])c2C2C=CCC12 (stereo unspecified)	6	105*	97*	9	78*	101*	43*	101*
O=C(CC(=O)c1cc(Cl)ccc1O)c1ccccc1	6	-11	-30	0	-1	-3	·	·
COc1ccc(Cl)cc1C(=O)NNC(=O)CSc1nnc2ccccn12	-8	4	-22	0	5	40*	1	20
O=c1[nH]c2cc3c(cc2cc1CN(Cc1ccc2c(c1)OCO2)Cc1nnnn1CC1CCCO1)OCO3 (stereo unspecified)	65*	13	-14	-2	70*	74*	10	7
COC(=O)CCC(=O)OC1(C)C(=O)C=C2C=C(C3CC3)N(c3ccc(CO)cc3)C=C2C1=O (stereo unspecified)	45*	·	·	·	64*	94*	46*	64*
O=C(CCl)Nc1c2c(nn1-c1ccccc1)CSC2	2	·	·	·	10	9	·	·
O=C(N1CCOCC1)N1CCC(n2nnc3cc(F)ccc32)CC1	40*	4	-10	1	76*	87*	54*	62*
CCCCn1c(N)c(N(CC(C)C)C(=O)c2cc(-c3ccc(F)cc3)nc3ccccc23)c(=O)[nH]c1=O	4	·	·	·	-22	-22	·	·
N#Cc1c(N)c(C(=O)c2ccccc2)n2ccccc12	7	·	·	·	6	-6	·	·
O=C1/C(=C\c2cc([N+](=O)[O-])ccc2O)SC(=S)N1Cc1ccc(Cl)cc1	47*	·	·	·	76*	66*	88*	105*
CCOC(=O)C1=C(C)N(C)C(=O)NC1c1cccc([N+](=O)[O-])c1 (stereo unspecified)	3	·	·	·	3	-3	·	·
